Laboratory results reported in PubChem BioAssay (EPA / NIEHS).
Active and inactive are the calls of the source. Rule for the calls: active = hit-call score of the fitted dose curve at least 0.9, where 1 is the maximum; inactive = score below 0.9.

What was measured:
Details in all cases: mRNA level, 48 h; actives raise or lower the signal
[1] = read-out: 3-Hydroxy-3-Methylglutaryl-CoA Synthase 2 (HMGCS2), HMGCS2 (gene 3158); assay: LTEA_HepaRG_HMGCS2: Life Technologies and Expression Analysis (LTEA) Assay for 3-Hydroxy-3-Methylglutaryl-CoA Synthase 2 (HMGCS2) using HepaRG (AID 2283504)
Method in brief: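 Expression of HMGCS2 in human HepaRG liver cells is measured by qRT-PCR 48 h after dosing (highest 100 uM, half-log series, 0.5% DMSO). Values come from bidirectional concentration-response fitting with DMSO as baseline.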

HGF (gene 3082) = assay: LTEA_HepaRG_HGF: Life Technologies and Expression Analysis (LTEA) Assay for Hepatocyte Growth Facto (HGF) using HepaRG (AID 2283505)
Method in brief: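 Gain or loss of HGF mRNA in human HepaRG liver cells after 48 h chemical exposure; eight concentrations up to 100 uM with 0.5% DMSO vehicle, quantified by TaqMan qRT-PCR.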

[2] = read-out: Insulin Like Growth Factor 1 (IGF1), IGF1 (gene 3479); assay: LTEA_HepaRG_IGF1: Life Technologies and Expression Analysis (LTEA) Assay for Insulin Like Growth Factor 1 (IGF1) using HepaRG (AID 2283506)
Method in brief: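 qRT-PCR readout of IGF1 mRNA, normalized to three housekeeping genes, after 48 h chemical exposure of HepaRG cells. Concentrations: 8-point half-log series, top 100 uM, 0.5% DMSO vehicle. Gain or loss fitted against DMSO baseline.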

[3] = read-out: Intercellular Adhesion Molecule 1 (ICAM1), ICAM1 (gene 3383); assay: LTEA_HepaRG_ICAM1: Life Technologies and Expression Analysis (LTEA) Assay for Intercellular Adhesion Molecule 1 (ICAM1) using HepaRG (AID 2283507)
Method in brief: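 Gain or loss of transcript in HepaRG hepatic cells is quantified by qRT-PCR after 48 h chemical exposure (up to 100 uM, half-log steps), with DMSO as baseline.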

[4] = read-out: Insulin-like growth factor-binding protein 1 (IGFBP1), IGFBP1 (gene 3484); assay: LTEA_HepaRG_IGFBP1: Life Technologies and Expression Analysis (LTEA) Assay for Insulin-like growth factor-binding protein 1 (IGFBP1) using HepaRG (AID 2283508)
Method in brief: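 mRNA induction or loss was quantified by qRT-PCR after 48 h chemical exposure of human HepaRG cells, with 0.5% DMSO as vehicle and baseline. Concentration-response over eight points up to 100 uM.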

[5] = read-out: Interleukin 6 (IL6), IL6 (gene 3569); assay: LTEA_HepaRG_IL6: Life Technologies and Expression Analysis (LTEA) Assay for Interleukin 6 (IL6) using HepaRG (AID 2283509)
Method in brief: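 Changes in IL6 mRNA, up or down relative to 0.5% DMSO controls, were derived from concentration-response curves in human HepaRG cells treated for 48 h at up to 100 uM, with ACTB, GAPDH and POLR2A as normalizers.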

[6] = read-out: Interleukin 6 Receptor (IL6R), IL6R (gene 3570); assay: LTEA_HepaRG_IL6R: Life Technologies and Expression Analysis (LTEA) Assay for Interleukin 6 Receptor (IL6R) using HepaRG (AID 2283510)
Method in brief: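 HepaRG, 48 h exposure, 8-pt half-log series, top 100 uM, 0.5% DMSO vehicle, duplicates. Read-out: TaqMan qRT-PCR of IL6R transcript, housekeeping-gene normalized. Gain or loss fitted relative to DMSO baseline.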

[7] = read-out: Potassium channel subfamily K member 1 (KCNK1), KCNK1 (gene 3775); assay: LTEA_HepaRG_KCNK1: Life Technologies and Expression Analysis (LTEA) Assay for Potassium channel subfamily K member 1 (KCNK1) using HepaRG (AID 2283511)
Method in brief: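 Human HepaRG cultures receive test chemicals for 48 h in 0.5% DMSO, top concentration 100 uM with half-log dilutions. Induction or suppression of KCNK1 mRNA relative to DMSO is derived by bidirectional fitting of qRT-PCR data.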

[8] = read-out: Keratin 19 (KRT19), KRT19 (gene 3880); assay: LTEA_HepaRG_KRT19: Life Technologies and Expression Analysis (LTEA) Assay for Keratin 19 (KRT19) using HepaRG (AID 2283512)
Method in brief: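 Gene-expression endpoint in the human liver line HepaRG after 48 h exposure to up to 100 uM test chemical with 0.5% DMSO vehicle; KRT19 mRNA by qRT-PCR, analyzed bidirectionally versus DMSO.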

[9] = read-out: JUN Transcription Factor, JUN (gene 3725); assay: LTEA_HepaRG_JUN: Life Technologies and Expression Analysis (LTEA) Assay for JUN Transcription Factor using HepaRG (AID 2283513)
Method in brief: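 HepaRG, 48 h exposure, 8-pt half-log series top 100 uM, 0.5% DMSO, duplicate. JUN mRNA by qRT-PCR (Fluidigm), housekeeping-normalized (ACTB/GAPDH/POLR2A); bidirectional curve fit vs DMSO baseline.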

[10] = read-out: Lipase C (LIPC), LIPC (gene 3990); assay: LTEA_HepaRG_LIPC: Life Technologies and Expression Analysis (LTEA) Assay for Lipase C (LIPC) using HepaRG (AID 2283514)
Method in brief: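 In this multiplexed gene-expression screen, human HepaRG cultures received test chemicals for 48 h across eight concentrations with 100 uM highest, in duplicate. Values reflect LIPC mRNA induction or suppression versus DMSO vehicle, from normalized qRT-PCR.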

[11] = read-out: Lipoprotein lipase (LPL), LPL (gene 4023); assay: LTEA_HepaRG_LPL: Life Technologies and Expression Analysis (LTEA) Assay for Lipoprotein lipase (LPL) using HepaRG (AID 2283515)
Method in brief: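 Concentration-response testing used half-log steps from 100 uM in 0.5% DMSO on human HepaRG cells, 48 h, duplicate wells. Phenobarbital 1 mM served as induction control; LPL mRNA was normalized to ACTB, GAPDH, POLR2A.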

[12] = read-out: MicroRNA 122 (MIR122), gene 406906; assay: LTEA_HepaRG_MIR122: Life Technologies and Expression Analysis (LTEA) Assay for MicroRNA 122 (MIR122) using HepaRG (AID 2283516); note: the transcript read is the microRNA miR-122
Method in brief: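 qRT-PCR read-out (TaqMan, Fluidigm array), normalized to three housekeeping genes; HepaRG cells dosed 48 h at 8 concentrations up to 100 uM in 0.5% DMSO, duplicate; gain or loss fitted against DMSO baseline.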

[13] = read-out: matrix metalloproteinase-10 (MMP10), MMP10 (gene 4319); assay: LTEA_HepaRG_MMP10: Life Technologies and Expression Analysis (LTEA) Assay for matrix metalloproteinase-10 (MMP10) using HepaRG (AID 2283517)
Method in brief: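 In differentiated HepaRG cultures kept in 0.5% DMSO, test chemicals act for 48 h over an eight-point range with a top dose of 100 uM. Expression is then quantified by TaqMan RT-PCR against ACTB, GAPDH and POLR2A.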

MYC, MYC (gene 4609) = assay: LTEA_HepaRG_MYC: Life Technologies and Expression Analysis (LTEA) Assay for MYC using HepaRG (AID 2283518)
Method in brief: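 Cells are thawed, plated and cultured 48 h, then treated for 48 h with test chemicals (eight half-log concentrations from 100 uM, 0.5% DMSO vehicle). RNA is isolated and MYC expression quantified by qRT-PCR against three housekeeping genes.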

[14] = read-out: matrix metalloproteinase-3 (MMP3), MMP3 (gene 4314); assay: LTEA_HepaRG_MMP3: Life Technologies and Expression Analysis (LTEA) Assay for matrix metalloproteinase-3 (MMP3) using HepaRG (AID 2283519)
Method in brief: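 Human liver HepaRG cultures received chemicals (top concentration 100 uM, 0.5% DMSO) for 48 h in duplicate. MMP3 mRNA induction or loss was then assessed via TaqMan qRT-PCR with housekeeping-gene normalisation.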

[15] = read-out: Paternally Expressed 10 (PEG10), PEG10 (gene 23089); assay: LTEA_HepaRG_PEG10: Life Technologies and Expression Analysis (LTEA) Assay for Paternally Expressed 10 (PEG10) using HepaRG (AID 2283520)
Method in brief: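 qRT-PCR read-out: PEG10 mRNA normalised to three housekeeping genes, fitted bidirectionally against 0.5% DMSO vehicle. HepaRG cells received test chemicals for 48 h in serum-free induction medium, 8 points, top 100 uM, half-log steps.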

[16] = read-out: Protein phosphatase 2A (PPP2R4), PTPA (gene 5524); assay: LTEA_HepaRG_PPP2R4: Life Technologies and Expression Analysis (LTEA) Assay for Protein phosphatase 2A (PPP2R4) using HepaRG (AID 2283522)
Method in brief: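 HepaRG, 48 h exposure, 8-pt half-log series from 100 uM, 0.5% DMSO vehicle, duplicates. Readout: PPP2R4 mRNA, Fluidigm qRT-PCR, housekeeping-normalized. Bidirectional curve fit vs DMSO baseline.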

[17] = read-out: Phosphatase and tensin (PTEN), PTEN (gene 5728); assay: LTEA_HepaRG_PTEN: Life Technologies and Expression Analysis (LTEA) Assay for Phosphatase and tensin (PTEN) using HepaRG (AID 2283523)
Method in brief: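 Expression of PTEN is quantified in the human liver line HepaRG following two days of dosing (top concentration 100 uM, half-log dilutions, 0.5% DMSO). Values derive from bidirectional curve fitting relative to DMSO controls.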

[18] = read-out: solute carrier (SLC22A1), SLC22A1 (gene 6580); assay: LTEA_HepaRG_SLC22A1: Life Technologies and Expression Analysis (LTEA) Assay for solute carrier (SLC22A1) using HepaRG (AID 2283524)
Method in brief: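 Transcript induction or suppression of SLC22A1 in human HepaRG cultures is scored after 48 h chemical treatment, with DMSO (0.5%) as baseline for bidirectional fitting. Concentrations span eight half-log points topping at 100 uM.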

Measured: outcome

CCC(C)=NO
inactive: [1] | HGF (gene 3082) | [2] | [3] | [4] | [5] | [6] | [7] | [8] | [9] | [10] | [11] | [12] | [13] | MYC, MYC (gene 4609) | [14] | [15] | [16] | [17] | [18]
